Hits are enriched below; roughly 7.4% of the tested compounds scored in any of these assays.
ELG1 genotox – induces genotoxicity in HEK293T cells with luciferase-tagged ELG1. AID 504466. actives 1.3% (n = 330,000). Potency, µM (titrated, usually from 46 µM), for the others: at the top dose activity change, positive = activation, most hits filed as activators. HEK293T ELG1-luciferase reporter, luminescence, 16 h; also: % of control where 0% means no effect; nearly all actives have a fitted effect of over 60% in size
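Reporter readout depends on ELG1 protein level, which increases with genetic stress. After 16 hr compound exposure at 37 °C, luciferase activity was quantified using ONE-Glo.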
FLuc counter – firefly luciferase modulation, counter-screen for miR-21 project | P08659 | purified FLuc, Km substrates, luminescence inhibition | Potency, µM (titrated, usually from 57.5 µM), inactives show top-dose activity change, negative = inhibition, most hits filed as inhibitors | actives 6.9% (n = 360,000);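 also: plate controls were vehicle for no effect and reference inhibitor for full effect; nearly all actives have a fitted effect of over 55% in size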
Target sequence (P08659 whole entry, looked up): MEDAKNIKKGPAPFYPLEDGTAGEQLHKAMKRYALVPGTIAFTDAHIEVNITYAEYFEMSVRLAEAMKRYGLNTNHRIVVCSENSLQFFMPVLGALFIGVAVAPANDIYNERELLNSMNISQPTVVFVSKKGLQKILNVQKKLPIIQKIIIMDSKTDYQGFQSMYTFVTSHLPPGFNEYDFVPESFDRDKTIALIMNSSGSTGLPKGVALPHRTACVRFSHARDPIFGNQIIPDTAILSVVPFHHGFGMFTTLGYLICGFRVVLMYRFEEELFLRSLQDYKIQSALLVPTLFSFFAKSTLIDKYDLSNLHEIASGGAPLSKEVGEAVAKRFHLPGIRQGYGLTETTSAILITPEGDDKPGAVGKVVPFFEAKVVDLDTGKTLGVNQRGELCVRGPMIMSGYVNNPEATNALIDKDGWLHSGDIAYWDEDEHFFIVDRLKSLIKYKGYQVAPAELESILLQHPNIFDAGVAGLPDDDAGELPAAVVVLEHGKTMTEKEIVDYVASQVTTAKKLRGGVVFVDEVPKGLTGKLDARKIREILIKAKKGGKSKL
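Biochemical qHTS of compounds, final roughly 60 µM downward over six points, against 10 nM purified firefly luciferase using Km concentrations of substrates (10 uM D-luciferin, 10 uM ATP) in Tris acetate pH 7.5 buffer; luminescence output.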
Rab9 prom act – activators of Rab9 promoter; Huh7 Rab9 promoter-luciferase reporter, luminescence, 24 h; Potency, µM (highest dose often 9.22 µM), for the others: top-dose activation, negative = inhibition, most hits filed as activators; actives 2.8% (n = 320,000); AID 485297; also: % of control where 0% means no effect; nearly all actives have a fitted effect of over 60% in size
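Luminescence read-out: Huh7 cells stably expressing Rab9-luciferase, treated 24 h with compound at 37 °C, then lysed with luciferase reagent for 10 min at ambient before reading.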
SMN2 splice up – SMN2 splice variant enhancement; AID 1458; HEK293 SMN2-luciferase splicing reporter, luminescence, 30-36 h; Potency, µM (top dose mostly 46.1 µM), without a hit: at the highest dose activity change, positive = activation, hits mostly activators; actives 2.8% (n = 210,000); also: % of control where 0% means no effect; nearly all actives have a fitted effect of over 55% in size
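HEK293 cells carry an SMN2 […]–luciferase reporter in which exon 7 inclusion puts luciferase in frame. Cells were plated 10-12 h before compound addition, then incubated 30-36 h at 37C. ONE-Glo luminescence was read; sodium butyrate at 4.5 mM final served as control.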
NPC1 prom act – activates the NPC1 promoter; Huh7 NPC1 promoter luciferase reporter, 24 h; Potency, µM (top dose mostly 9.22 µM), without a hit: top-dose activation, actives largely listed as activators; actives 2.4% (n = 320,000); also: % of control where 0% means no effect; nearly all actives have a fitted effect of over 60% in size
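Compounds in DMSO were transferred onto Huh7 NPC1-luciferase reporter cells pre-incubated 2 h; after 24 h at 37 °C, Amplite reagent was dispensed and luminescence recorded 10 min later.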
Starred values were filed as active, the others as inactive; ? = inconclusive; · = no result shown. Calls follow the shape of the dose curve; as a rule, active = well fitted curve in the direction sought with a large enough effect; inconclusive = small, poorly fitted or top-dose-only effect, or another doubt; inactive = no such curve, though single readings can be large; an effect the other way counts as inactive or inconclusive. Potency is read from the fitted curve at half-maximal effect.

SMILES | ELG1 genotox | FLuc counter | Rab9 prom act | SMN2 splice up | NPC1 prom act
CCOc1ccc(N(CC(=O)NC2CCCC2)C(=O)CCC(=O)Nc2nccs2)cc1 | 0% | 0% | 0% | · | ?
COc1ccc(CCNC(=O)CSc2cn(CCNC(=O)c3ccc(OC)c(OC)c3)c3ccccc23)cc1OC | · | -1% | · | -23% | ·
CN(C)S(=O)(=O)c1ccc(/C(O)=C2/C(=O)C(=O)N(Cc3cccnc3)C2c2cccs2)cc1 (configuration not stated) | 0% | -7% | 3% | · | -3%
O=C(Nc1ccc(CN2CCOCC2)cc1)c1ccc(Cl)cc1 | ? | 17µM* | ? | · | ?
CCc1noc(C)c1C(=O)NC1CCCc2c1cnn2-c1ccc(C(C)(C)C)cc1 (configuration not stated) | 5% | 1% | -4% | · | 1%
Cc1cccc(-c2nnc(NC(=O)c3cccs3)s2)c1 | 10% | 7.6µM* | 20% | ? | 27%
Cc1ccccc1NC(=O)c1ccccc1NC(=O)c1ccccc1Cl | · | ? | · | -12% | ·
Cc1cccc(C(=O)Nc2ccc(C(=O)/C=C/c3cccnc3)cc2)c1 | ? | -7% | 17% | 26% | 13%
CCOC(=O)CN1C(=O)S/C(=C/c2ccc(C)o2)C1=O | 14% | -18% | -1% | · | -3%
Cn1nc(C(=O)Nc2ccc3c(c2)OCCO3)cc1C(=O)O | 13% | 9.5µM* | -5% | -1% | 3%
CCc1cccc(C)c1NC(=O)c1cc(S(=O)(=O)NCc2ccccc2Cl)ccc1F | · | -3% | · | · | ·
COc1ccc2c(c1)c(=O)c(C(=O)c1ccc(F)cc1)cn2CC(=O)Nc1ccc2c(c1)OCCO2 | · | 6% | · | 7% | ·
COc1ccc(OCc2ccc(-c3nc(C#N)c(NCc4ccc(F)cc4)o3)o2)cc1 | · | 1% | · | · | ·
O=C(Cc1c(F)cccc1Cl)Nc1nc2ccccc2s1 | 9% | 27µM* | ? | -6% | 20%
CCCCC/C=C\C/C=C\C/C=C\C=C\C1CCCC(=O)O1 (configuration not stated) | · | · | · | -2% | ·
CCCCC(=O)OCC(=O)Nc1ccc(SC(F)F)cc1 | 2% | 21µM* | 4% | -5% | 2%
Cc1ccc2oc(-c3cccc(NC(=O)c4ccc(Br)o4)c3)nc2c1 | ? | 21µM* | 11% | 16% | 9%
Cc1cccc(Nc2nnc(SCC3CCCCO3)s2)c1 (configuration not stated) | 12% | 5.4µM* | 2.8µM* | 20µM* | 4µM*
Cc1cnc(C(=O)Nc2ccc(F)cc2)cn1 | ? | 24µM* | ? | 13µM* | 2.5µM*
C=Cc1ccc(CSc2nc(-c3ccc(C)cc3)nc3c2Cc2c(CO)cnc(C)c2O3)cc1 | · | 3% | · | · | ·
CCN(CC)C(=O)C1CCCN(c2ncnc3c2cnn3-c2cccc(C)c2)C1 (configuration not stated) | ? | ? | -7% | -18% | -3%
CC(=O)c1cccc(NS(C)(=O)=O)c1 | 0% | -2% | -9% | -17% | -5%
N/C(=N\OC(=O)c1ccc(Cl)c(Cl)c1)c1cccc(CSc2ccccn2)c1 | ? | 8.5µM* | ? | · | ?
CCOc1ccc2oc(C(=O)Nc3cc(C)ccn3)c(C)c2c1 | ? | 0.34µM* | 0.5µM* | · | 0.63µM*
CC1CCCN(C(=O)c2ccc(NC(=O)CC3SC(N4CCCC4)=NC3=O)cc2)C1 (configuration not stated) | 2% | 1% | 2% | · | -4%
SMILES | ELG1 genotox | FLuc counter | Rab9 prom act | SMN2 splice up | NPC1 prom act
COC(=O)c1ccc(OCC(=O)c2ccccc2)cc1 | ? | 7.6µM* | 3.2µM* | 13µM* | 3.2µM*
Cc1cccn2cc(-c3ccc4c(c3)NC(=O)CO4)nc12 | 11% | 11µM* | ? | · | 25%
O=C(Nc1nc2cc3c(cc2s1)OCO3)c1cccc(N2C(=O)CCC2=O)c1 | 8% | 0.95µM* | 29% | · | 24%
Cc1cc(C)cc(-n2cccc2/C=C2/C(=N)N3C(=NC2=O)SN=C3S(C)(=O)=O)c1 | -3% | 13µM* | 3% | -20% | -6%
Cn1cccc1/C=N/NC(=O)c1sc2ccccc2c1Cl | 14% | 2.7µM* | ? | 0% | ?
Cc1[nH]nc(N=CC2=C(O)CC(C)(C)CC2=O)c1-c1ccc(Cl)cc1 | -4% | 17µM* | -2% | -7% | 0%
CC(=O)c1csc(Nc2ccccc2Cl)n1 | ? | 19µM* | 2.8µM* | · | 3.2µM*
O=C(Nc1ccc(Br)cn1)c1cccc(C(=O)Nc2ccc(Br)cn2)c1 | 21µM* | 3µM* | 0.56µM* | · | 2µM*
Cc1cn2c(=O)cc(COC(=O)c3cccc(NC(=O)COc4ccccc4)c3)nc2s1 | · | 0% | · | · | ·
O=C(NCCc1ccccc1)/C(=C\c1ccccc1)NC(=O)c1ccco1 | 5% | 0% | 0% | · | -5%
Cc1cc(C(C)(C)C)cc(C)c1S(=O)(=O)N1CC(=O)Nc2ccccc21 | -2% | -2% | 0% | · | -6%
O=C(Nc1cccnc1Cl)c1cc2c(s1)-c1ccccc1OC2 | 11% | ? | ? | · | ?
O=C(CN1C(=O)S/C(=C\C=C\c2ccccc2)C1=O)Nc1cccc(O)c1 | ? | 12µM* | ? | 71% | 21%
Cc1c(C(=O)NCc2ccccn2)oc2ccccc12 | 15µM* | ? | ? | ? | ?
CCS(=O)(=O)c1ccc(O)c(NC(=O)COc2ccccc2)c1 | 0% | -6% | 1% | -7% | -3%
CCCn1nc(C(=O)NNC(=O)c2cccc(S(=O)(=O)NC(C)C)c2)c2ccccc2c1=O | -3% | 4% | 0% | · | -1%
Cc1ccc(N(Cc2ccccc2)C(=O)c2ccc(F)cc2)cc1 | 4% | 0% | 0% | · | 2%
O=C(Nc1c2c(nn1-c1ccc(Cl)cc1)CS(=O)(=O)C2)c1ccccc1F | · | -2% | · | · | ·
COc1ccccc1-n1cnc2cc(NCc3ccccc3O)ccc21 | 6% | ? | 13% | · | -2%
CC(=O)N1CCN(C(=O)c2cc(S(=O)(=O)N(C)Cc3ccccc3)ccc2Cl)CC1 | 0% | 10% | -3% | · | 5%
CCOc1ccc(NC(=O)N2CCC(c3ccc(C)cc3)C2)cc1 (configuration not stated) | 5% | -7% | -1% | -6% | 14%
CCN(CC(=O)Nc1cc(Cl)ccc1C)C(=O)CCS(=O)(=O)c1ccc(Cl)cc1 | -14% | 5% | 0% | · | 0%
c1ccc2nc(SCc3cn4ccccc4n3)cnc2c1 | 2% | ? | ? | ? | ?
Cc1cccc(N(C)c2nc3ccc(C(=O)c4ccccc4)cc3n3c(C)nnc23)c1 | · | -4% | · | · | ·
O=C(COC(=O)c1n[nH]c2ccccc12)c1ccc(F)c(F)c1 | 2% | 9.5µM* | 5% | · | 6%
SMILES | ELG1 genotox | FLuc counter | Rab9 prom act | SMN2 splice up | NPC1 prom act
COC(=O)C(C)N1C(=O)S/C(=C\c2cc(C)n(-c3ccccn3)c2C)C1=O (configuration not stated) | 1.6µM* | 2.7µM* | 2µM* | -59% | 2µM*
CCn1nc(C(=O)OCC(=O)c2ccc(F)cc2)c2ccccc2c1=O | -5% | -20% | -2% | -7% | -1%
O=C(CSc1nc2ccccc2n1CC(=O)Nc1ccc(F)cc1F)Nc1ccc(F)cc1 | · | 0% | · | · | ·
C[n+]1c(/C=C/c2ccc(O)cc2)ccc2ccccc21 | 3% | 13µM* | -2% | · | -7%
O=C(c1csnn1)N1CCC2(CCCN(c3ncccn3)C2)CC1 | · | · | · | -8% | ·
CCOc1ccc(C(=S)N2CCCC2)cc1OC | -1% | 4% | -5% | -15% | -3%
Nc1c(C(=O)N2CCOCC2)sc2nc3c(cc12)CCCC3 | 0.58µM* | 0.48µM* | 0.11µM* | · | 0.35µM*
Cn1c(-c2ccc(F)cc2)cnc1SCC(=O)N1CCCc2ccccc21 | 0% | ? | -6% | -11% | -1%

Screening results as filed in PubChem.
